Hits are enriched below; roughly 1.5% of the tested compounds scored in any of these assays.
PLK1 inh = human PLK1 kinase inhibitors, primary screen, biochemical, TR-FRET; actives 0.53% (n = 97,000); inhibition, % at 10 µM; recombinant PLK1 kinase, TR-FRET peptide phosphorylation; Serine/threonine-protein kinase PLK1 (Homo sapiens), P53350;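 active = inhibition of 50% or more in the single-concentration screen; inactive = inhibition below 50%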;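 also: 0% = DMSO max control and 100% = H-89 dihydrochloride min control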
EphB4 antag = EphB4-ephrin-B2 interaction antagonists, primary screen, biochemical, TNYL-RAW peptide probe, fluorescence polarization; inhibition, % at 7 µM; Ephrin type-B receptor 4 (Homo sapiens), P54760; EphB4 LBD / TNYL-RAW-Alexa532 peptide; actives 0.15% (n = 97,000);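 active = inhibition above the screen-wide mean inhibition plus 3 SD, cut at about 15% in these data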;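 also: 0% = DMSO wells and 100% = excess unlabeled TNYL-RAW peptide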
FAK inh = FAK kinase inhibitors, primary screen, biochemical | biochemical FAK kinase activity assay | Focal adhesion kinase 1 (Homo sapiens), Q05397 | inhibition, %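 (tested at 7 µM)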 | actives 0.84% (n = 97,000);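 also: 0% = DMSO and 100% = reference compound high control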
Smad3 FoxH1 inh = Smad3/FoxH1 peptide binding inhibitors, primary screen, biochemical, TR-FRET; TR-FRET Smad3/Dy647-FoxH1 peptide binding, europium anti-His; inhibition, % at 25 µM; actives 0.29% (n = 88,000); Mothers against decapentaplegic homolog 3 (Homo sapiens), P84022;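 active = compounds that reduce the energy-transfer binding signal between the protein and its labelled peptide by more than half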;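 also: 0% = Smad3 plus labelled peptide maximal FRET and 100% = peptide-only background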
Target sequence (P84022 whole entry, looked up): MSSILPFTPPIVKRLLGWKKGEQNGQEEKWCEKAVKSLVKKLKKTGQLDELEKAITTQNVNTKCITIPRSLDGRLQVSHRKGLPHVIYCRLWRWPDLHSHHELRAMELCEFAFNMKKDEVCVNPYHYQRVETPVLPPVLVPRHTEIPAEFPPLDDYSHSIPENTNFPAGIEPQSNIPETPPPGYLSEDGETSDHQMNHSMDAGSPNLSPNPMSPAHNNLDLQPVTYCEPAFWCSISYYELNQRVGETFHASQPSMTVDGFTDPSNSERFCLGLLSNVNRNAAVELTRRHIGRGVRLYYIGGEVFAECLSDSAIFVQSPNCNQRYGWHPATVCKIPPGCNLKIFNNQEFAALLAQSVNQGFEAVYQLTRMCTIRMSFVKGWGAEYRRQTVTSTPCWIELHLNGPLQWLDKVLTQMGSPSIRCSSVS
PLK1 PBD inh = Plk1 polo box domain binding inhibitors, primary screen, biochemical, fluorescence polarization; Serine/threonine-protein kinase PLK1 (Homo sapiens), P53350; Plk1 PBD phosphopeptide binding; inhibition, %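 (tested at about 20 µM)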; actives 0.13% (n = 97,000); AID 693, 2007; in the data active = inhibition above about 34%, passing the limit was not always enough
PLK1 inh conf = PLK1 kinase activity inhibitors, confirmation, biochemical, TR-FRET, duplicate runs; inhibition, % at 10 µM; shares compounds with PLK1 inh; AID 744, 2007; recombinant PLK1 kinase, TR-FRET peptide phosphorylation; actives 20% (n = 210);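 active = inhibition at or above 50% in each of two repeat confirmation tests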;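 also: 0% = DMSO max control and 100% = H-89 kinase-blocked min control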
Plk1 interf = compound interference with Plk1 assay readout, artefact control for Plk1 kinase inhibitor project, biochemical, TR-FRET, compound added post-reaction; AID 756, 2007; shares compounds with PLK1 inh; inhibition (interference), % at 10 µM; 210 tested, under 10 active;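 active = both duplicate runs show 50% or greater inhibition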;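 also: 0% = DMSO max control and 100% = H-89 min control inhibited reaction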
PBD redox DR = redox cycling hydrogen peroxide generation, dose response, artefact control for Plk1 PBD inhibitor project, biochemical | shares compounds with PLK1 PBD inh | redox cycling H2O2 generation, DTT, counter-screen | EC50, µM | 120 tested, under 10 active; call rule not given here
FAK inh confirm = FAK kinase inhibitors, retest, confirmation, biochemical; shares compounds with FAK inh; FAK kinase biochemical inhibition assay; inhibition, % at 7 µM; actives 28% (n = 750); AID 794, 2007
The depositor's hits bear a star; · = not tested or not shown. Rule as the data show it, unless noted: active = inhibition above about 19%; inactive = the rest.

SMILES | PLK1 inh | EphB4 antag | FAK inh | Smad3 FoxH1 inh | PLK1 PBD inh | others
O=C(C1Cc2ccccc2CN1S(=O)(=O)c1ccc(F)cc1)N1CCOCC1 (centres undefined) | -9 | -5 | 3 | 3 | 8
COc1cc(/C=C(/C#N)c2nc3ccccc3[nH]2)ccc1OCc1ccc(C(=O)O)o1 | -12 | 1 | 5 | · | -36
Cc1[nH]n2c(=O)cc(-c3ccc([N+](=O)[O-])cc3)nc2c1-c1ccccc1 | -2 | -4 | -10 | 10 | 35* | PBD redox DR=>50
O=C(CSc1ncn[nH]1)Nc1ccccc1-c1ccccc1 | -8 | 1 | -4 | 7 | 20
Cc1ccc(NC(=O)C2CC=CCC2C(=O)N2CCCCC2)cc1 (centres undefined) | 3 | -8 | -11 | -9 | 43* | PBD redox DR=>50
O=S1(=O)N[C@H]2CC[C@H]3NS(=O)(=O)N[C@H]4CC[C@@H](N1)N4S(=O)(=O)N23 | · | · | · | 24 | ·
COc1ccccc1C1SCCN1S(=O)(=O)c1cccc(C(F)(F)F)c1 (centres undefined) | -6 | -12 | -1 | 2 | 51* | PBD redox DR=>50
Cc1cccc(C)c1OCCn1nc(C(=O)O)c2ccccc2c1=O | -7 | -9 | 2 | 15 | -24
CCOc1ccc(NC(=O)c2ccccc2OCC(=O)c2ccc(C)cc2)cc1 | -11 | -2 | -2 | · | 9
N#Cc1c(NC(=O)CSc2ncnc3sccc23)oc(-c2ccco2)c1-c1ccco1 | 77* | -1 | 22* | 2 | -4 | PLK1 inh conf=-9;Plk1 interf=-53;FAK inh confirm=1
O=C(CC1Oc2ccccc2NC1=O)NC1CC1 (centres undefined) | -1 | 4 | 1 | -8 | -10
Cc1nnc(NC(=O)C2(c3ccccc3)CCOCC2)s1 | -11 | -8 | 2 | 3 | -19
O=C(COc1ccc(S(=O)(=O)N2CCCC2)cc1Cl)NCc1ccco1 | -11 | -5 | -1 | -14 | 4
CC1(C)Cc2c(C#N)c(NCc3ccco3)nc(-c3ccco3)c2CO1 | · | · | · | -2 | ·
CCCc1[nH]nc2c1C(c1ccc(O)c(OC)c1)C(C#N)=C(N)O2 (centres undefined) | 109* | 1 | 20* | -8 | 0 | PLK1 inh conf=-3;Plk1 interf=-46;FAK inh confirm=0
CCOC(=O)C1CCN(C(=O)CSc2cc(=O)n(CC)c3ccccc23)CC1 | -19 | -6 | -3 | 35 | -5
CCCN1CNC(=S)N(c2cccc(C)c2C)C1 | 1 | 3 | 2 | -13 | -2
NC(=O)Cn1c(S(=O)(=O)Cc2ccccc2)nc2ccccc21 | -12 | 1 | 3 | 12 | 43* | PBD redox DR=>50
O=C(c1cnc2n(c1=O)CCS2)N1CCc2ccccc21 | · | · | · | -12 | ·
C/C(=C\C(=O)Nc1cc(C)on1)c1ccccc1 | -8 | 5 | -1 | 6 | 40* | PBD redox DR=>50
COC(=O)CC1SC(=O)NC1=O (centres undefined) | -7 | 0 | -2 | -6 | 8
CC(C)(C)OC(=O)COc1cc(OCC(=O)OC(C)(C)C)c2c(=O)cc(-c3ccccc3)oc2c1 | -9 | -2 | -7 | · | -14
CCCOCC1CC2(SC(=Nc3ccc(C)cc3)NC2=O)C(=O)O1 (centres undefined) | -13 | -4 | 5 | 0 | 31
O=C1CCN2C=Nc3cccc4ccc1c2c34 | -20 | -4 | 18 | · | 51* | PBD redox DR=>50
Cc1cccc2cc3c(N)c(C#N)sc3nc12 | -9 | -8 | 3 | · | -21
SMILES | PLK1 inh | EphB4 antag | FAK inh | Smad3 FoxH1 inh | PLK1 PBD inh | others
O=C(CCN1CCN(c2ccc(Cl)cc2)CC1)Nc1ccccc1F | -6 | -1 | 2 | -3 | 30
COc1ccccc1N1C(N)=NC(N)=NC1(C)C | 79* | 8 | 4 | 2 | 10 | PLK1 inh conf=4;Plk1 interf=-55
Cc1ccc(Cl)cc1N1CCN(S(=O)(=O)c2ccc3c(c2)oc(=O)n3C)CC1 | -9 | -11 | -1 | -14 | 39* | PBD redox DR=>50
Cc1cc(NC(=O)c2cccs2)n(-c2ccccc2)n1 | -4 | 4 | 0 | 1 | -9
COc1cccc(C(=O)NC2CC3CCCC(C2)N3CC(=O)Nc2ccccc2)c1 (centres undefined) | 8 | 6 | 22* | 81* | 11 | FAK inh confirm=7
Cc1cc(N)ccc1N1CCCC1 | 80* | 13 | 74* | · | 11 | PLK1 inh conf=20;Plk1 interf=-24;FAK inh confirm=58*
COc1ccc(-c2cc(C(=O)NCCN3CCOCC3)c3ccccc3n2)cc1 | 8 | 5 | -3 | 10 | -21
CCn1c(C)nc2cc(C(=O)NNS(=O)(=O)c3ccc(C)c(C)c3)ccc21 | -3 | 3 | 1 | -6 | 18
Cc1ccc2c(c1)C(c1ccccc1)N(C(=O)C(C)C)CC(=O)N2 (centres undefined) | 71* | -3 | -9 | -1 | -17 | PLK1 inh conf=-15;Plk1 interf=-51
Cc1nc(SCC(N)=O)[nH]c(=O)c1Cc1ccc(OC(C)C)cc1 | -5 | -3 | -6 | · | 8
CSc1ccccc1C(=O)NCCc1ccc(S(=O)(=O)N2CCCCC2)cc1 | -5 | -10 | -1 | 16 | 7
COC(=O)c1ccccc1NC1=C/C(=N\S(=O)(=O)c2cccs2)c2ccccc2C1=O | 7 | -1 | 14 | 26 | 56* | PBD redox DR=>50
CCn1c(SCC(=O)Nc2ccc3c(c2)c2ccccc2n3CC)nnc1-c1ccco1 | -13 | 8 | 30* | 11 | 25 | FAK inh confirm=2
COc1ccc(S(=O)(=O)N(C)CC(=O)Nc2ccccc2C(F)(F)F)cc1 | -15 | 8 | 0 | -11 | 35* | PBD redox DR=>50
c1ccc2c(-c3ccncc3)c[nH]c2c1 | 78* | 10 | 21* | -7 | -16 | PLK1 inh conf=71*;Plk1 interf=-60;FAK inh confirm=9
NC(=O)C1(N2CCCCC2)CCN(C(=O)NC2CCCCC2)CC1 | -3 | 8 | -2 | -17 | 52* | PBD redox DR=>50
CCOC(=O)CNC(c1ccccc1)c1cc(Br)ccc1NC(=O)OCC (centres undefined) | 93* | -2 | 0 | · | 9 | PLK1 inh conf=-1;Plk1 interf=-54
CCOc1ccccc1NC(=O)CN1CCC(NC(=O)c2ccccc2)CC1 | -12 | 6 | 0 | -1 | 9
COCCNC(=O)C(c1ccc(C)o1)N(C(=O)c1snc(C(N)=O)c1N)c1ccc(C)cc1 (centres undefined) | -8 | 2 | 14 | 4 | 25
COc1ccc(N(C)C2=NS(=O)(=O)c3ccccc32)cc1 | 6 | -2 | -4 | -21 | 54* | PBD redox DR=>50
CC1CCN(CC(O)COc2cccc(F)c2)CC1 (centres undefined) | 74* | -5 | 2 | -9 | 7 | PLK1 inh conf=-2;Plk1 interf=-55
NC(=O)c1ccc(-n2nnnc2SCc2ccc(F)cc2)cc1 | 7 | 0 | 0 | 4 | -10

Bioassay records: PubChem, several laboratories
